Measured values as given in the supplement of paper PMC11732987, “Enantioselective OTUD7B fragment discovery through chemoproteomics screening and high-throughput optimisation” (Communications Chemistry, 2025).

Assays:
Experiment in all cases: log2 ratio of Biotin-Ahx-Ub-VS probe labelling (fragment/DMSO); higher = less target engagement (more negative = stronger competition), active = hit call of the paper (q ≤ 0.05, log2 ratio ≤ -1)
Conditions in all cases: compound concentration: 200 uM; treatment time: 3 h
[1] = molecular target: USP34 (UniProt Q70CQ2)
Outline: (§1)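 HEK293T lysate, 495 µg per sample in Tris/CHAPS/IGEPAL buffer with protease inhibitors, was treated in triplicate with fragment at 200 µM or vehicle for 3 h and then with Biotin-Ahx-Ub-VS at 0.5 µM final for 1 h. Labelled DUBs were NeutrAvidin-enriched, digested with LysC and trypsin, and run by diaPASEF LC-MS/MS. Spectronaut label-free quantities were global-median-normalised, and values are average log2 fragment/vehicle ratios by unpaired t-test on proteins with ≥2 unique peptides.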

[2] = molecular target: T1, USP36 (UniProt Q9P275)
T1 sequence (whole entry): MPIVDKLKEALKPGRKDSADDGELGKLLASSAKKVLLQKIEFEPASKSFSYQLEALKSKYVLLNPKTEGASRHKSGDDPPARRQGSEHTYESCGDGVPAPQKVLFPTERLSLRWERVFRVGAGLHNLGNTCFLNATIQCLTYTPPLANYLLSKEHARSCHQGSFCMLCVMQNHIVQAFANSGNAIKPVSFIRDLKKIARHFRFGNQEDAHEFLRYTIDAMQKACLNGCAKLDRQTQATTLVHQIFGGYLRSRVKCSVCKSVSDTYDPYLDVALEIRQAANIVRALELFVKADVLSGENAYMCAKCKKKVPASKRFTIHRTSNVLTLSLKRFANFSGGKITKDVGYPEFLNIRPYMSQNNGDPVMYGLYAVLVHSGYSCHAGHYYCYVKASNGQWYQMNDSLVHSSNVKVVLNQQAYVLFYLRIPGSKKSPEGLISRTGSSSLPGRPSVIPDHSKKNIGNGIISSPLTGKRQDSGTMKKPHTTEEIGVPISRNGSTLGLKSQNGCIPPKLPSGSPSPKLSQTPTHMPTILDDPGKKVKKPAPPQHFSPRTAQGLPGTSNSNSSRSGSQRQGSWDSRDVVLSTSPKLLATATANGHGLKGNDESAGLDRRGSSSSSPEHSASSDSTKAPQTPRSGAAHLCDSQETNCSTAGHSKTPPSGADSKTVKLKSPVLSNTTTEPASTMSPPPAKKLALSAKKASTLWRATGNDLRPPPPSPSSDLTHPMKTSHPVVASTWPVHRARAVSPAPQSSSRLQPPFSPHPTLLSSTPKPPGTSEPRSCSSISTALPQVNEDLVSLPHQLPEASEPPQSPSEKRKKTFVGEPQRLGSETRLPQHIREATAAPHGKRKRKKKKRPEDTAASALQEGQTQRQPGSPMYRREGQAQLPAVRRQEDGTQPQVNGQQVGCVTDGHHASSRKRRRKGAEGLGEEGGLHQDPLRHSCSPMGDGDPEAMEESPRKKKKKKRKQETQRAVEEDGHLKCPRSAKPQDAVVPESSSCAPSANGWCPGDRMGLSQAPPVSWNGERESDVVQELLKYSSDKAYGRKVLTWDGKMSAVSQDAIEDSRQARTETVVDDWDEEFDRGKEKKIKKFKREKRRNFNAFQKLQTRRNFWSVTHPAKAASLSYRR
Outline: as §1

[3] = molecular target: T2, USP38 (UniProt Q8NB14)
T2 sequence (whole entry): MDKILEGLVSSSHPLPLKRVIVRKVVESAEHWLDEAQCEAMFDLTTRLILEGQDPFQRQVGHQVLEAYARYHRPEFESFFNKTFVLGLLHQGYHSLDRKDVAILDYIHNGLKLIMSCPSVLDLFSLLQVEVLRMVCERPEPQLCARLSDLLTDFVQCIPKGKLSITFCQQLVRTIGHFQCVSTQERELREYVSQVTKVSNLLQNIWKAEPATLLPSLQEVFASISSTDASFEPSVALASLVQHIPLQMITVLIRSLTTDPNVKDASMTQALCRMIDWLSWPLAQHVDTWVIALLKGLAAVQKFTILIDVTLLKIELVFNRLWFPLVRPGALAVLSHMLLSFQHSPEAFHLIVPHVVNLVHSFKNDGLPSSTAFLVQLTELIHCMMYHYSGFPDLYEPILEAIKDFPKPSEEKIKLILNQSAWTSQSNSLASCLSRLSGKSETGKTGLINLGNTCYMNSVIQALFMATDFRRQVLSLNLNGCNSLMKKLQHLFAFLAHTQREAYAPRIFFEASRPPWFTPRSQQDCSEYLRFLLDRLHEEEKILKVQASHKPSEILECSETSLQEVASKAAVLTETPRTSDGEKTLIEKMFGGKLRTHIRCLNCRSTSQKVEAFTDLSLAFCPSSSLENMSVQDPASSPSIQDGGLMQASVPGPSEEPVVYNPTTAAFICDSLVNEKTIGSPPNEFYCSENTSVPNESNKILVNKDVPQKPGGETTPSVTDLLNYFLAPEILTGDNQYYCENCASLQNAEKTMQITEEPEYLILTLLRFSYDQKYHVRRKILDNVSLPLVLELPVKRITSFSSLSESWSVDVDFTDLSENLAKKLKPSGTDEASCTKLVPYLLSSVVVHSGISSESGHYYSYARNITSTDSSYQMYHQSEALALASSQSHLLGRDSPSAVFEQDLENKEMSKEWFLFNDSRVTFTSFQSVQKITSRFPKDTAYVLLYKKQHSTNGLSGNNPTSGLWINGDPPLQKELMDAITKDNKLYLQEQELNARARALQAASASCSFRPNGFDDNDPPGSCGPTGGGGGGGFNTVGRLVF
Outline: as §1

[4] = molecular target: T3, USP39 (UniProt Q53GS9)
T3 sequence (whole entry): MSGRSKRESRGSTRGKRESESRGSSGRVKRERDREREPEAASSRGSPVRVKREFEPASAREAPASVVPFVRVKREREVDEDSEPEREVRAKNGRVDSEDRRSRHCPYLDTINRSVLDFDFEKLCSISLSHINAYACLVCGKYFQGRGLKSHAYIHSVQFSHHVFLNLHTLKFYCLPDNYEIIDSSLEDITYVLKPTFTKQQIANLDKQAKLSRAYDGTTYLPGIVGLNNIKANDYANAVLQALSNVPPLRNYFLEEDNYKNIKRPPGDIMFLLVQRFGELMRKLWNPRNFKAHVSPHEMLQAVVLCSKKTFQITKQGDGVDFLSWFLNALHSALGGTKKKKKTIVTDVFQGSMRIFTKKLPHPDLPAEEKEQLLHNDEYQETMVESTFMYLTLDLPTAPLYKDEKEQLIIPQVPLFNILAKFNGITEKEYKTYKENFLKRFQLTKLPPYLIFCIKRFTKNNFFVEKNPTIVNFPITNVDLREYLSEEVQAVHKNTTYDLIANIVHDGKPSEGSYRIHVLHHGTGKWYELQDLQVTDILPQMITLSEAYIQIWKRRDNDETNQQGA
Outline: as §1

[5] = molecular target: T4, USP4 (UniProt Q13107)
T4 sequence (whole entry): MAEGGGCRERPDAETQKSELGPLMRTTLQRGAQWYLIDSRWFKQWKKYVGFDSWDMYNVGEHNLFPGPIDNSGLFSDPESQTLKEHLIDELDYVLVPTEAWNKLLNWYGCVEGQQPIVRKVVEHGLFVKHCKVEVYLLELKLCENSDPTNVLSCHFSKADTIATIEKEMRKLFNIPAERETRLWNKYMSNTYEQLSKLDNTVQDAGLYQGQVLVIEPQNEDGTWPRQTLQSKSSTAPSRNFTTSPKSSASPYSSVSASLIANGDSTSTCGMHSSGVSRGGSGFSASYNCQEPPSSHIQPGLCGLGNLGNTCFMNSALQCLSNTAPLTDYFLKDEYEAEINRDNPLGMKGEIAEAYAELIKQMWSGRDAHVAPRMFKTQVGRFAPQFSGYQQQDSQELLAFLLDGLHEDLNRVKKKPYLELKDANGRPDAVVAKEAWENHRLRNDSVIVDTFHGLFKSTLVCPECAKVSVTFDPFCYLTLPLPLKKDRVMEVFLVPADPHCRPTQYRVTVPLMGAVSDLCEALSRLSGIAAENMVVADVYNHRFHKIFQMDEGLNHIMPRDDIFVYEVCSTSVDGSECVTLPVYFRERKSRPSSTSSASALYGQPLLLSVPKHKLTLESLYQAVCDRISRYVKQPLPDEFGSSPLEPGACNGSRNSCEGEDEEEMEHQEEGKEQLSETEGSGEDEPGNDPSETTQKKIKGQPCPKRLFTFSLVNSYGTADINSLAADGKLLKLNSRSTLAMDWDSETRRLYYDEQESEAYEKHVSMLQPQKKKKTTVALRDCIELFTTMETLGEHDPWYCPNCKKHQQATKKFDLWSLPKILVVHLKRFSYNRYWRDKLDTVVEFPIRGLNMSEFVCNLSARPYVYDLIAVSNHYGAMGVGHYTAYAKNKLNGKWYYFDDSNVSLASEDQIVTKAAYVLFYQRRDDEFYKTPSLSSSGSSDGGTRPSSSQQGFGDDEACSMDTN
Outline: as §1

Measured: log2 ratio of Biotin-Ahx-Ub-VS probe labelling

Chain of USP34 (Q70CQ2 whole entry, the tested form may be a part): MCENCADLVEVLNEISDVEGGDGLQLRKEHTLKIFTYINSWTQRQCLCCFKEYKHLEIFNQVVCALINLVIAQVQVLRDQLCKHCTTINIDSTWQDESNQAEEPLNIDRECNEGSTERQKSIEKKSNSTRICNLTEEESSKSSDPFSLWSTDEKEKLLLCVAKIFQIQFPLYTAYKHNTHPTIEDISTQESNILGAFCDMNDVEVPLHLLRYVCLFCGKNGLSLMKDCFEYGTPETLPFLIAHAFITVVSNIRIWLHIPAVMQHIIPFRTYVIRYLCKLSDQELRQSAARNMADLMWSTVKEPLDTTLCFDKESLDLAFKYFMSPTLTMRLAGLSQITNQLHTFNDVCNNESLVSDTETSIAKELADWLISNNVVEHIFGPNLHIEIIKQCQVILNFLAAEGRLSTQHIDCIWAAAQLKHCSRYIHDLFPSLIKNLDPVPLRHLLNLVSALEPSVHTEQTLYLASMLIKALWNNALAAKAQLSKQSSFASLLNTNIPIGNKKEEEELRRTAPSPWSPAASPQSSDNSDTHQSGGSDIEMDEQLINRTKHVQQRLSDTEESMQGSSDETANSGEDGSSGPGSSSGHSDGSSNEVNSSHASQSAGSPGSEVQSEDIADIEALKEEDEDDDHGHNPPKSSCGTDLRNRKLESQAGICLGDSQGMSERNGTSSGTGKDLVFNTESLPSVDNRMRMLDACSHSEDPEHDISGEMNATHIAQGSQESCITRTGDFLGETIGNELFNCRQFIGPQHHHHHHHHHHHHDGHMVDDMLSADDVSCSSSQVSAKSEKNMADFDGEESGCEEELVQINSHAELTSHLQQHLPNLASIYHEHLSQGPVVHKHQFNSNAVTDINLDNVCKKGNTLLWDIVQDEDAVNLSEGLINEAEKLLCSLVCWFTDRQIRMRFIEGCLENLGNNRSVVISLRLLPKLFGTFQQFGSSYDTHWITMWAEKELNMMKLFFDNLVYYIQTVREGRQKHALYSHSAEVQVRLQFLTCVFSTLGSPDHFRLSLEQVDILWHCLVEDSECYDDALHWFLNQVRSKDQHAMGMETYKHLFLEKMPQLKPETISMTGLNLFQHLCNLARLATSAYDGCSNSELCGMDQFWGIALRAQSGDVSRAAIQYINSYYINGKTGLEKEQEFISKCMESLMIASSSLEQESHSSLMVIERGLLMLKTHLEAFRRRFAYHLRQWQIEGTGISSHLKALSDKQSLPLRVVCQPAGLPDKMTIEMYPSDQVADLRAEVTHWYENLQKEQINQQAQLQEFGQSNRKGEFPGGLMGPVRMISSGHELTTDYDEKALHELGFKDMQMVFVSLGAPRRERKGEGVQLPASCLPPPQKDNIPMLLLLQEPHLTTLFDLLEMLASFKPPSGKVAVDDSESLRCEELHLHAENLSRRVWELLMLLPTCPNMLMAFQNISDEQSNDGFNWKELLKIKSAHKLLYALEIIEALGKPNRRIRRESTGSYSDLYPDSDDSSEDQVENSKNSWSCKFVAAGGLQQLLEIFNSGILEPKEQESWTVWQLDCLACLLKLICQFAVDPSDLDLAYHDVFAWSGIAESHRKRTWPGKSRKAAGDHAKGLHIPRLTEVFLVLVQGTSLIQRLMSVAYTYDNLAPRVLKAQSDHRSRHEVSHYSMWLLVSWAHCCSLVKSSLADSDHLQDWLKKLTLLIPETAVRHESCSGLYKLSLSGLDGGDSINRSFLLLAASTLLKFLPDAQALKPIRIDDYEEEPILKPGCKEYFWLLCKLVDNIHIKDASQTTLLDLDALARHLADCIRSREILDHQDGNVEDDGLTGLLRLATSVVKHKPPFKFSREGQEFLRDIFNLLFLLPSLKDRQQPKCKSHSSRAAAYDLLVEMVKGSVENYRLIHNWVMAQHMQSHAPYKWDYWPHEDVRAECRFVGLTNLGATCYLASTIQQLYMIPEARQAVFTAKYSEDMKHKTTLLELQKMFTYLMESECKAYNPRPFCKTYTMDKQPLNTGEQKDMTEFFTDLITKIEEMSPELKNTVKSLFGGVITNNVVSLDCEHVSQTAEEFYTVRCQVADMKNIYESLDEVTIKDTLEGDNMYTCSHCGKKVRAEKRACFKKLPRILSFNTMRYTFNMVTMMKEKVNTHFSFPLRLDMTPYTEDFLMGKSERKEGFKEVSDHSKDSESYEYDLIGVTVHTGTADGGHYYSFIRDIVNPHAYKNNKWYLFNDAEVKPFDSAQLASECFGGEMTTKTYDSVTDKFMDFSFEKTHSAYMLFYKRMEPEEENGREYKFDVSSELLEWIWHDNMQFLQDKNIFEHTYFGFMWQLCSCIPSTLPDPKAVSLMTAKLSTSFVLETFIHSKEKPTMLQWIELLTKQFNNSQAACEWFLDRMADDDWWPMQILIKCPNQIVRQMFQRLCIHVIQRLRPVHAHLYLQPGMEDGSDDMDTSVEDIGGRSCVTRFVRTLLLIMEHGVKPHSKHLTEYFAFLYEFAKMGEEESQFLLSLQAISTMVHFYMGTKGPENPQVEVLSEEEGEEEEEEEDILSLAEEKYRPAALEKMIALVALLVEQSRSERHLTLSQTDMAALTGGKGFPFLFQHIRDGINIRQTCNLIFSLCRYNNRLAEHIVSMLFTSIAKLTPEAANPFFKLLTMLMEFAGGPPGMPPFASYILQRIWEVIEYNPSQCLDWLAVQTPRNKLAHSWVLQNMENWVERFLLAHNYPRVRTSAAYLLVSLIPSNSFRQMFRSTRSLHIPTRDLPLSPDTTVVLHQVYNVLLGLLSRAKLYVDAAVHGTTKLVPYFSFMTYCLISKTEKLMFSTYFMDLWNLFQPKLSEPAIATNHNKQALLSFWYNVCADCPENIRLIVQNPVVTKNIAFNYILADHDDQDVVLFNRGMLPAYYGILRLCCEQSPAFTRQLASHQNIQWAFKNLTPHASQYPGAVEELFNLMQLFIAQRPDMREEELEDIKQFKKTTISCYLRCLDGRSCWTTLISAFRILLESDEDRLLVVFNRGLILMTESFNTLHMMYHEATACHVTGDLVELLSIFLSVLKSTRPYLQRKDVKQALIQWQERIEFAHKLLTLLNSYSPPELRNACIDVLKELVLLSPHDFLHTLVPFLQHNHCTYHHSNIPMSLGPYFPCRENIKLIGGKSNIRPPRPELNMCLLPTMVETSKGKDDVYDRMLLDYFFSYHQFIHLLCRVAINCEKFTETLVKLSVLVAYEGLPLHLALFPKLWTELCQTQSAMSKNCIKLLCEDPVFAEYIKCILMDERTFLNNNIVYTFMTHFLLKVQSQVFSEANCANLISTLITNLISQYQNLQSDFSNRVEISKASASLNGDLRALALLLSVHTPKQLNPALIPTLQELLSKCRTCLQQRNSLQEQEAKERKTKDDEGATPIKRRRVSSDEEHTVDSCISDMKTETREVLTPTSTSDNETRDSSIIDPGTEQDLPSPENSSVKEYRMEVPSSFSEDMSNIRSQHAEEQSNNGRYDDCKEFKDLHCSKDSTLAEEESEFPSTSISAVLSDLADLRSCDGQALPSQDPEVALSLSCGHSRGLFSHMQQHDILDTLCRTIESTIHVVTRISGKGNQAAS

CC(O)CC1CCN(C(=O)CCl)CC1 (stereo not given)
inactive: [1] -0.0285 | [2] -0.326 | [3] -0.143 | [4] -0.0644 | [5] -0.0429
